From PubChem BioAssay (NCATS)
Results filed as inconclusive are left out. Entries that show only a call come without a potency. Activity calls are given as the source filed them. The call rests on the fitted dose curve; in most records, active means well fitted inhibition curve with a large enough effect; inconclusive means small, poorly fitted or top-dose-only effect; inactive means no such curve, though single readings can be large or run the other way. Where a SMILES comes first, the peptide text is derived from it.

Tested on: Zika virus NS2B-NS3 protease (linked construct)
Test: Primary screen NINDS Rhodamine qHTS for Zika virus inhibitors (AID 1347160); further: nearly all actives have a fitted effect of over 55% in size
Conditions: purified NS2B-NS3 protease, Rhodamine110 substrate fluorescence; series mostly up to 33.1 µM
Summary of the method: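 Percent inhibition, normalized to uninhibited and enzyme-free controls, is fitted to a 4-parameter Hill equation. Fluorescence change comes from a 15-min cleavage of 1.5 microM bis-peptide Rhodamine110 substrate by 25 nM linked NS2B-NS3 at room temperature.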

Compound | Potency
C=C1C(OC(C)=O)C(=O)C2C(C)(C)C(O)CCC2(C)C1CC(OC(C)=O)/C(C)=C/COC(C)=O (stereo not drawn) | inactive
O=C(O[C@H]1[C@H](Oc2ccc(O)cc2CO)O[C@H](CO)[C@@H](O)[C@@H]1O)c1ccccc1 | inactive
CC1(C)CC[C@]2(C(=O)O[C@@H]3O[C@H](CO)[C@@H](O)[C@H](O)[C@H]3O)CC[C@]3(C)C(=CCC4[C@@]5(C)CC[C@H](OC6OC(C(=O)O)C(OC7OC(CO)C(O)C(O)C7O)C(O)C6O)C(C)(C)C5CC[C@]43C)C2C1 (stereo partly drawn) | inactive
C=C(C)C(O)COc1ccc(CC(=O)O)cc1 (stereo not drawn) | inactive
C/C=C1\[C@H](O[C@@H]2O[C@H](CO)[C@@H](O)[C@H](O)[C@H]2O)OC=C(C(=O)O)[C@H]1CC(=O)OCCc1ccc(O)cc1 | inactive
Cc1cc(CO)c(O)c(C(=O)CC2CC(=O)NC(=O)C2)c1 | inactive
CCOC(=O)COc1ccc2c(c1)C[C@@H](NC[C@H](O)c1cccc(Cl)c1)CC2 | inactive
CC(C)=CCC/C(C)=C/CO[C@@H]1O[C@H](CO[C@@H]2O[C@@H](CO)[C@H](O)[C@H]2O)[C@@H](O)[C@H](O)[C@H]1O | inactive
O=C(O)Cc1cn([C@@H]2OC[C@@H](O[C@@H]3O[C@H](CO)[C@@H](O)[C@H](O)[C@H]3O)[C@H](O)[C@H]2O[C@@H]2O[C@H](CO)[C@@H](O)[C@H](O)[C@H]2O)c2ccccc12 | inactive
COc1ccc(C2COc3cc(O)ccc3C2)c(O)c1OC (stereo not drawn) | inactive
Cc1c(NC(=O)N2CCOCC2)ccc2c1c1ccccc1n2C(C)C | inactive
COc1cc(C(C)=O)ccc1O[C@@H]1O[C@H](CO[C@@H]2OC[C@@H](O)[C@H](O)[C@H]2O)[C@@H](O)[C@H](O)[C@H]1O | inactive
C=CC(C)(O)CC/C=C(\C)C(=O)O[C@@H]1[C@@H](O)[C@H](OC(C)(C=C)CC/C=C(\C)C(=O)O[C@@H]2O[C@H](CO)[C@@H](O)[C@H](O)[C@H]2O)O[C@H](CO)[C@H]1OC(=O)/C(C)=C/CCC(C)(O)C=C (stereo partly drawn) | inactive
CC(O)C1CCC2C3CCC4CC(OC5OC(C(=O)O)C(O)C(O)C5O)CCC4(C)C3CCC12C (stereo not drawn) | inactive
OC[C@@]1(O)CO[C@@H](OC[C@H]2O[C@@H](Oc3ccccc3)[C@H](O)[C@@H](O)[C@@H]2O)[C@@H]1O | inactive
CC1(C)CC(NC(=O)C(=O)Nc2ccc(Cl)cc2)CC(C)(C)N1 | inactive
C=C[C@@](C)(CCC=C(C)C)O[C@@H]1O[C@H](CO[C@@H]2OC[C@H](O)[C@H](O)[C@H]2O)[C@@H](O)[C@H](O)[C@H]1O | inactive
COc1ccc(-n2[nH]c3c(cnc4ccccc43)c2=O)cc1 | inactive
COc1cc(C2OCC3(O)C(c4ccc(O[C@@H]5O[C@H](CO)[C@@H](O)[C@H](O)[C@H]5O)c(OC)c4)OCC23O)ccc1O (stereo partly drawn) | inactive
O=C(CCCCC1CCCCC1)N1CCC(c2cnc[nH]2)CC1 | inactive
COc1ccc(CCc2nc3cc(-c4c(C)noc4C)ccc3n2C[C@H](C)N2CCOCC2)cc1Cl | inactive
CCOc1nc2c(N)ncnc2n1CC | inactive
C[C@@H]1O[C@@H](O[C@@H]2[C@@H](O)[C@H](O[C@@H]3[C@@H](O)[C@@H](O)[C@H](O[C@H]4[C@H](OC(=O)[C@]56CCC(C)(C)C[C@H]5C5=CCC7[C@@]8(C)C[C@H](O)[C@H](O[C@@H]9O[C@H](C(=O)O)[C@@H](O)[C@H](O)[C@H]9O)[C@@](C)(CO)C8[C@H](O)C[C@@]7(C)[C@]5(C)C[C@H]6O)O[C@@H](CO)[C@@H]4O)O[C@H]3C)OC[C@H]2O)[C@H](O)[C@H](O)[C@H]1O (stereo partly drawn) | inactive
O=C(O)C(Cc1ccccc1)NC(=O)C1CCCN1 (stereo not drawn) (H-Pro-Phe-OH; configuration not given here) | inactive
COC(=O)C1=CO[C@@H](O[C@@H]2O[C@H](CO)[C@@H](O)[C@H](O)[C@H]2O)[C@@H]2[C@@H](C(=O)O)CC[C@H]12 | inactive
CC(C)[C@@](O)(c1ccc2cc(OC(F)F)c(OC(F)F)cc2c1)c1cn[nH]n1 | inactive
C=C(C(=O)O)C1CC(O)C2(C)CCCC(C)(O)C2C1 (stereo not drawn) | inactive
C[C@]1(O)CC[C@@H]2C(C(=O)O)=CO[C@@H](O[C@@H]3O[C@H](CO)[C@@H](O)[C@H](O)[C@H]3O)[C@@H]21 | inactive
